Results taken from ChEMBL document CHEMBL3988442, “University of Dundee, Small-Polar-MMV Screening Library” (2021).
Screen size: about 69,000 compounds; about 30 (0.04%) showed an effect of 50% or more. Only a selection was taken, and strong results are over-represented in it overall.

What follows are compounds tested against T1, Histidine--tRNA ligase (Trypanosoma cruzi (strain CL Brener)) (UniProt Q4DA54) (assay: Trypanosoma cruzi histidyl tRNA synthetase (Tc-HisRS)). Conditions: 30 µM.
T1 sequence (whole entry): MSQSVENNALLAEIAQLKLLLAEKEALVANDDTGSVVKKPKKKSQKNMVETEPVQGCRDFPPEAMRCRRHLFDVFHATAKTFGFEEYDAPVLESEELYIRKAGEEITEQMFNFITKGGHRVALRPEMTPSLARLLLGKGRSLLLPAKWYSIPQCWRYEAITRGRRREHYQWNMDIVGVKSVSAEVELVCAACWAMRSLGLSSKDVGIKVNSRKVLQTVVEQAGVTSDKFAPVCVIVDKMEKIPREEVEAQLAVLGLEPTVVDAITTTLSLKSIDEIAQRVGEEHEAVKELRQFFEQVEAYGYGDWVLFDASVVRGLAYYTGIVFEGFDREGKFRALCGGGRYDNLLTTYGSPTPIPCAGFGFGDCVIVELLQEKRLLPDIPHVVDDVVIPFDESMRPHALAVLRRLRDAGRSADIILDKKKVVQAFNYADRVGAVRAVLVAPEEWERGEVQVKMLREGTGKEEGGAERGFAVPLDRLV
Assay type: functional
Design: scale not given: direction of the effect not stated beside the values

SMILES | Percent Effect
COc1ccc(CNC(=O)Nc2ccc(CN3CCOC3=O)cc2)cc1 | 2.12%
O=C(N1CCCC1)N1CC[C@H]2[C@H]1CCN2c1ncccn1 | 6.8%
CS(=O)(=O)N1CCN(c2ccc3ccc(C(=O)NC4CC4)cn23)CC1 | 52.4%
CN(C)C(=O)CN1C[C@H]2CCN(C(=O)c3ccccc3)CC[C@H]2S1(=O)=O | 4.3%
Cc1ccc(C(=O)N2CC[C@@H]3[C@H]2CCC(=O)N3c2ccccc2)o1 | 2.73%
CCOC(=O)[C@]12CCCN(Cc3ccco3)C[C@H]1CN(S(C)(=O)=O)C2 | 1.68%
COCCN1CCN(c2ccc3ccc(C(=O)NC4CC4)cn23)CC1 | 35%
CNc1cc(-c2cccc(CN)c2)c2cc[nH]c2n1 | 81.7%
Cc1cccc(C(=O)N2C[C@H](NS(C)(=O)=O)[C@@H]3OCCC[C@@H]32)n1 | 12.6%
COC(=O)c1ccc(CNC(=O)Nc2ccc(=O)n(C)c2)cc1 | 7.79%
Cn1cc(CN2CC[C@H]3OCC[C@@H](C(=O)Nc4cnccn4)[C@@H]3C2)cn1 | -1.22%
O=C1N(CC2CC2)CCC12CCN(c1ncccn1)CC2 | 4.51%
CCOc1ccc(CCC(=O)N2CC[C@H]3C(=O)NCCO[C@H]3C2)cc1 | 3.45%
Cc1noc([C@@H]2C[C@H]3OCC[C@H]3N(Cc3cc(C)c(C)o3)C2)n1 | 8.87%
CC(C)CN1C(=O)CO[C@@H]2CN(C(=O)CC(F)(F)F)C[C@H]21 | 7.53%
CN(C)C(=O)N1CCN(c2ccc3ccc(C(=O)NC4CC4)cn23)CC1 | 36.9%
c1ccc(CNc2ncc(CN3CCCN4CCC[C@H]4C3)cn2)cc1 | 48.1%
Cc1ccc(N2CCC3(CC2)COCCN(c2nccs2)C3)nn1 | 62.3%
COc1ccc(C2CC(=O)Nc3nc(N4CCOCC4)sc32)cc1 (stereo not drawn) | -2.48%
Cc1ccc(CN2C[C@@H]3COC[C@]3(COc3ccc(C#N)cn3)C2)o1 | 4.39%
O=C1CC[C@@H]2[C@@H](CCN2C(=O)C2CCOCC2)N1CC1CC1 | 0%
Cc1cc(CN2CC[C@H]3C(=O)N(c4ccccc4)CCO[C@H]3C2)no1 | 7.1%
Cc1cccnc1CN1CCN(CC(=O)N(C)C)[C@@H]2CS(=O)(=O)C[C@@H]21 | 7.03%
Fc1ccc(F)c(CN2CCC(c3cc4ncccc4cn3)CC2)c1 | 29.2%
CC(C)=CCN1C(=O)[C@H]2CC[C@@H]1CN(c1ncccc1C(N)=O)C2 | -2.41%

SMILES | Percent Effect
COCCN(C)C(=O)Cn1cccc(OC)c1=O | 3.31%
Cn1nc(Cn2ccnc2)c2c1CN(c1nccs1)C2 | 66.7%
Cc1cccc(CN2CC[C@@H]3[C@@H](CO[C@H]3CNc3ncccn3)C2)n1 | 10.5%
Cn1cc(NC(=O)N2CCCC2c2ccccn2)ccc1=O (stereo not drawn) | 69.3%
CC(C)N1[C@H](Cn2cncn2)C[C@@H]2CN(Cc3ccsc3)CC[C@@H]21 | 0%
O=C(CC1CC1)N[C@@H]1CN(C(=O)c2cccs2)C[C@@H]2CCCO[C@@H]21 | 0%
CNC(=O)[C@H]1C[C@@H]2CN(C(=O)NC(C)C)C[C@H]1O2 | 1.03%
COc1ccc(C(C)C)cc1C1CC(=O)NCc2nc(N(C)C)sc21 (stereo not drawn) | 7.85%
CCOC(=O)[C@]12CCCN(Cc3nccs3)C[C@H]1CN(S(C)(=O)=O)C2 | 6.45%
Cc1cc(=O)n(C)cc1NC(=O)Cc1ccc(C(F)(F)F)cc1 | 14.2%
CNc1cc(-c2ccccc2CN)c2cc[nH]c2n1 | 40.2%
Cc1ccc(N2CCCC3(COCCN(c4nccs4)C3)C2)nn1 (stereo not drawn) | 12.4%
O=C(OCc1ccccc1)N1CC[C@H]2CC(CO)O[C@@H]2C1 (stereo partly drawn) | -3.09%
O=C1[C@H]2CN(c3cnccn3)C[C@H]2CN1CC1CC1 | 7.22%
Cc1noc(C)c1CN1C(=O)[C@H]2CC[C@@H]1CN(Cc1ccc(Cl)cc1)C2 | 3.17%
c1cnc(N2C[C@@H]3COC[C@]3(COCC3CCCC3)C2)nc1 | 14.3%
O=C1CC(c2ccccc2Br)c2sc(N3CCOCC3)nc2N1 (stereo not drawn) | 16.1%
Cn1nccc1C(=O)N1CCN(C(=O)C2CC2)[C@@H]2CS(=O)(=O)C[C@@H]21 | 4.47%
COc1cccn(CC(=O)N2CCC3(CCNCC3)C2)c1=O | 10.9%
O=C(O)c1cncc(Cc2ccccc2F)c1 | -0.376%
CC(C)Cn1cncc1CNC(=O)c1cccc(CC2CCNCC2)c1 | 1.62%
COc1ccc(CN2C[C@@H]3CC[C@H](C2)N(Cc2snnc2C)C3)cc1 | 11.4%
O=C(Nc1cccnc1)[C@H]1CO[C@H]2CCN(c3ncc(F)cn3)C[C@H]2C1 | 8.11%
CCCN1CC[C@@H]2[C@@H](CO[C@H]2CNC(=O)c2nccn2C)C1 | 3.09%
CO[C@H]1[C@@H]2CC[C@H]1CN(c1nc(C)nc3ccsc13)C2 | -6.52%

SMILES | Percent Effect
CS(=O)(=O)NC[C@]12COC[C@H]1CN(C(=O)C1CCSCC1)C2 | -6.35%
O=C(C1CCOCC1)N1C[C@H]2CCC[C@@]2(COc2cccnc2)C1 | 12.8%
CNc1nc2c(s1)C(c1cccc(F)c1F)CC(=O)N2 (stereo not drawn) | 3.26%
c1cnc(N2CCC3(CC2)CN(CC2CC2)c2ccccc23)nc1 | 66.2%
COc1cccc(-c2ncc(CN3CC[C@H]4CC[C@@H](C3)N4)s2)c1 | 7.88%
O=C(c1ccc(F)cc1)N1C[C@@H]2COC[C@]2(COc2cccnc2)C1 | 8.47%
COc1ccc(C2CC(=O)Nc3nc(N4CCOCC4)sc32)c(OC)c1 (stereo not drawn) | 72%
COc1ccc(N2Cc3nc(N4CCCC4)ncc3C2=O)cc1Cl | -3.73%
O=C(c1ccco1)N1CC[C@H]2[C@H]1CC(=O)N2c1cccnc1 | 0%
COc1cccc(C2CC(=O)Nc3nc(N)sc32)c1OC (stereo not drawn) | 70.7%
O=C1O[C@@H]2CN(Cc3ccccc3F)C[C@@H]2N1CCCN1CCOCC1 | 10.2%
O=C(NCc1cnn2cccnc12)c1cccc(CC2CCNCC2)c1 | 85.5%
Cn1cc(NC(=O)CCc2ccsc2)ccc1=O | 18.2%
CNC(=O)[C@H]1C[C@@H]2CN(S(=O)(=O)c3cccc(C)c3)C[C@@H]2N1C | 5.88%
O=C(CSc1nc2nncc-2c(O)n1-c1ccccc1)N1CCOCC1 | 7.22%
CCN(CC)CCNC(=O)CCc1c(C)nn(-c2ccccc2Cl)c1C | 0%
Cc1ncccc1NC(=O)[C@@H]1CCO[C@@H]2CCN(c3ccccc3)C[C@@H]21 | 7.26%
O=C(NCc1ccccc1)[C@H]1C[C@@H]2CN(S(=O)(=O)C3CC3)C[C@H]1O2 | 6.01%
CN(C)C(=O)[C@@H]1CCO[C@@H]2CCN(Cc3ccccc3)C[C@@H]21 | 5.88%
O=C(c1ccsc1)N1C[C@H]2CN(Cc3cccc(F)c3)C(=O)[C@H]2C1 | 7.84%
Cc1occc1C(=O)N1C[C@@H]2OCCN(CCN3CCCC3)[C@@H]2C1 | 4.9%
CCN(CC)CCNC(=O)CCc1c(C)nn(-c2ccccc2Br)c1C | 61.4%
O=C(NC1CC1)c1ccc2ccc(N3CCN(CC4CC4)CC3)n2c1 | 45.1%
Cc1noc(C)c1CN1CCO[C@H]2CN(Cc3ccc(F)cc3)C[C@H]21 | 7.2%
CCN(CC)c1ccc2ccc(C(=O)NC3CC3)cn12 | 36.8%

SMILES | Percent Effect
CCOc1cccc(C2CC(=O)NCc3nc(N4CCCC4)sc32)c1 (stereo not drawn) | 9.84%
Cc1csc(CN2CC[C@H]3C[C@H](c4nnc(C)[nH]4)O[C@@H]3C2)n1 | -2.48%
COc1ccc(OC)c(C2CC(=O)Nc3nc(N4CCOCC4)sc32)c1 (stereo not drawn) | 75.8%
Cc1ccnc(OC[C@@]23CCO[C@@H]2CCN(c2ncccn2)C3)n1 | 9.2%
CCc1cc(N[C@H]2CC[C@@H](N)CC2)n2nc(C)c(C)c2n1 | 1.34%
COCCNC(=O)c1ccc2ccc(N(C)CC3CC3)n2c1 | 26.4%
Cc1nc(CNC2CCCN(c3cccnn3)C2)no1 (stereo not drawn) | 6.55%
CC1CCN(c2ccc(C(=O)N3CCCC3c3nncn3C)cn2)CC1 (stereo not drawn) | 3.87%
COc1cccc(C2CC(=O)Nc3nc(N4CCOCC4)sc32)c1OC (stereo not drawn) | 65.2%
CCCn1cc(NC(=O)c2ccncc2)ccc1=O | 38.3%
CN(C)CCNC(=O)c1ccc2ccc(N(C)CC3CC3)n2c1 | -9.13%
CN1CCC(NC(=O)[C@H]2CC[C@@H]3[C@@H](CCN3c3ncccn3)O2)CC1 | 5.75%
Cn1cc(CN2CC[C@H]3C[C@H](c4nc(C5CC5)cs4)O[C@@H]3C2)cn1 | 1.67%
O=C(O)c1cncc(Cc2ccc(F)cc2)c1 | 62.8%
CCC1=N[C@@]2(CC[C@@H]3CN(Cc4ccc(C)cc4)C[C@@H]32)C(=O)N1C | 7.41%
Cn1cc(NC(=O)N2CCCC2c2cccnc2)ccc1=O (stereo not drawn) | 38.6%
COc1cccc(C2CC(=O)Nc3nc(N4CCCCC4)sc32)c1OC (stereo not drawn) | 74.5%
Cc1nnc(NC(=O)NCc2ccoc2)s1 | 7.43%
CCOC(=O)[C@@H]1CN2CCNC[C@@H]2[C@H]1c1ccccc1 | 1.12%
O=C(CO[C@@H]1CC[C@H]2[C@H]1OCCN2Cc1ccccn1)N1CCCC1 | 7.53%
NCC1CCN(C2CCN(c3ccc(-c4ccco4)cc3)CC2)C1 (stereo not drawn) | 50.6%
COCCN1CCN(Cc2nccs2)[C@H]2CS(=O)(=O)C[C@H]21 | 4.08%
Cn1cc(NC(=O)NCc2ccoc2)ccc1=O | 72.7%
